# Bioassay records: PubChem BioAssay, several laboratories
# Rows were chosen to be rich in hits. Some 0.98% of all compounds tested hit in one or more screens of this group.
# Mtb bLac sens – beta-lactam sensitization of Mtb H37Rv; M. tuberculosis H37Rv growth with meropenem, percent inhibition; actives 0.27% (n = 330,000); inhibition, % at 25 µM; AID 434955; call rule not given here;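 also: growth measured after seven days incubation then overnight dye step; 0% = bacteria only wells and 100% = bacteria with antibiotic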
# Rv3671c protease – inhibitors of M. tuberculosis serine protease Rv3671c; P9WHR9; inhibition, % at 5.96 µM; actives 0.048% (n = 320,000); in the data active = inhibition above about 38%;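 also: extracellular domain of Rv3671c used as enzyme; 0% = enzyme with DMSO and 100% = no enzyme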
# Target sequence (P9WHR9 whole entry, looked up, the tested form may be a part): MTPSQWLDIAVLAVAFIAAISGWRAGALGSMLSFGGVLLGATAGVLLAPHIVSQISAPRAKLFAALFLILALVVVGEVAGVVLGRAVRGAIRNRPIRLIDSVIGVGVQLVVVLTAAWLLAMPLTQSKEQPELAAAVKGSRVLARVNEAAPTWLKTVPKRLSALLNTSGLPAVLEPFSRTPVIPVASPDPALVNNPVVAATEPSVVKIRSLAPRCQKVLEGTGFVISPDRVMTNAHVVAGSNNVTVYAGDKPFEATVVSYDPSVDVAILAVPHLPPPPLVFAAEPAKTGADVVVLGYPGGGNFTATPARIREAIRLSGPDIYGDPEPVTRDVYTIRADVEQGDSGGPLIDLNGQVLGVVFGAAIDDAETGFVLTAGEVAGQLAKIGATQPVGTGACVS
# Yp Topo-I inh – blocks Yersinia pestis topoisomerase I activity. Y. pestis Topo-I cleavage product accumulation, plate reader. activity, % at 10 µM. actives 0.064% (n = 360,000). AID 504884; in the data active = activity above about 50%, passing the limit was not always enough; inconclusive = no clear call, values can overlap the other calls
# FadD28 binding – blocks FadD28 binding to the bisubstrate probe; fluorescence polarization; inhibition, % at 12.5 µM; actives 0.22% (n = 360,000); in the data active = inhibition above about 8.5%, passing the limit was not always enough; inconclusive = no clear call, values can overlap the other calls
# PfHsp40 rescue – rescue of PfHsp40-mediated yeast toxicity. S. cerevisiae expressing PfHsp40, growth rescue, ATP luminescence. growth rescue, % at 12.5 µM. actives 0.68% (n = 340,000). AID 504582; in the data active = growth rescue above about 28%, passing the limit was not always enough; inconclusive = no clear call, values can overlap the other calls;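 also: yeast W303a lacking pdr1 and pdr3 grown in galactose medium; growth measured after three days at 30 °C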
# UGM FP inh – inhibitors of M. tuberculosis UDP-galactopyranose mutase | purified UGM, fluorescence polarization probe displacement | AID 504406 | P9WIQ1 | actives 0.06% (n = 320,000) | inhibition, % at 10 µM; in the data active = inhibition above about 10%, passing the limit was not always enough; inconclusive = no clear call, values can overlap the other calls
# An asterisk follows results filed as active; ? = inconclusive; . = no result given.
SMILES,Mtb bLac sens,Rv3671c protease,Yp Topo-I inh,FadD28 binding,PfHsp40 rescue,UGM FP inh
COC(=O)c1c(NC(=O)C(C)(C)C)csc1C,7,-1,2,0,38*,1
O=C(N/N=C/c1c(O)ccc2ccccc12)C(=O)N1CCCC1,.,.,2,0,.,.
Cc1cccc(NC(=O)Cn2c(=O)oc3ccccc32)c1,-2,7,2,35*,0,0
COc1ccc(-c2cc(C(=O)N3CCN(S(=O)(=O)c4ccccc4)CC3)[nH]n2)cc1,?,6,-7,-1,1,-1
COc1ccc(C2CC=C(C(C)=O)CN2S(=O)(=O)c2ccc(C)cc2)cc1 (configuration not stated),.,.,.,-7,.,.
CC(CC(=O)Nc1ccc2c(c1)c(=O)n(C)n2Cc1ccc(F)cc1)c1ccccc1 (configuration not stated),.,.,24,-5,.,.
CC(=O)N1CCOCC1c1cc(C(=O)Nc2ccccc2)no1 (configuration not stated),.,.,0,-1,.,.
O=C(O)c1c(C(=O)O)c(-c2ccc(Br)cc2)n2c1CSC2,5,-6,0,13*,-1,-3
O=C1c2ccccc2C2(c3ccccc3)N1CCN2C(=O)C(Cl)(Cl)Cl (configuration not stated),6,-4,2,-1,122*,-1
CC1=C(C(=O)N2CCOCC2)CC(CC(=O)NCCCCc2ccccc2)C(=O)N1Cc1ccc(F)cc1 (configuration not stated),.,.,24,-3,.,.
O=C1C(Cl)=C(Nc2ccccc2O)C(=O)N1CCc1ccccc1,62,13,-7,-5,142*,1
COc1ccc(C(=O)Nc2ccc3ccccc3c2)c(OC)c1,84,-5,17,-6,60*,-3
Cc1cccc(C)c1NC(=O)C(c1ccccc1)N1CCN(c2ccc(C(F)(F)F)cn2)CC1 (configuration not stated),.,.,.,-2,.,.
COc1ccc(CNC(=O)[C@]2(C)CCC[C@@]3(C)C4CC[C@@]5(C)C[C@]4(CCC32)CC5=O)cc1 (some centres not stated),-5,-7,?,-3,162*,-1
COc1ccc(CN(Cc2cccn2C)C(=O)c2cc3cc(OC)ccc3[nH]2)cc1,5,-13,51*,0,0,1
Cc1cc(C)c(C(O)c2ncc(-c3ccccc3F)[nH]2)c(C)c1 (configuration not stated),.,.,-7,-2,.,.
CCC1=NN(C(=O)c2ccccc2O)C(O)(c2ccccc2)C1 (configuration not stated),86,8,-2,-1,83*,0
Cc1cc(C)c(S(=O)(=O)n2c([N+](=O)[O-])cnc2C)cc1C,12,2,-4,-2,-1,10*
Cc1ccccc1S(=O)(=O)NC(=O)C1(C)CCN1C(=O)c1ccccc1CCc1ccccc1 (configuration not stated),.,.,12,-1,.,.
O=C(NCCCc1ccccc1)c1c(O)nc2sccn2c1=O,74,5,18,0,178*,0
Cc1cn([C@H]2C[C@H](O)[C@@H](CNC(=O)CNC(=O)CN)O2)c(=O)[nH]c1=O,.,.,-5,-4,.,.
Cc1ccc(Nc2c([N+](=O)[O-])ccc3c2=NC2(CCCCC2)N=3)cc1,93,6,-15,0,59*,2
O=C(/C=C/c1ccccc1)NC(=S)NNC(=O)c1ccco1,-1,6,-4,1,35*,-2
CCCCCCCCCCCCCCCC(O)C[N+](C)(C)CCO (configuration not stated),.,.,-34,35*,8,.
O=C(NCc1ccccc1Cl)c1ccc2nc([C@H]3C[C@H](O)[C@@H](CO)O3)[nH]c2c1,.,.,-3,-1,.,.
SMILES,Mtb bLac sens,Rv3671c protease,Yp Topo-I inh,FadD28 binding,PfHsp40 rescue,UGM FP inh
Oc1ccccc1Cc1c(O)ccc2ccccc12,15,-1,-7,-3,7,0
CCOc1ccc2c(ccc(/C=C/c3cc(C)c4cccnc4c3O)[n+]2C)c1,.,.,-42,16*,17,.
CCOc1ccc(/C=C2\SC(=S)N(NS(=O)(=O)c3ccc(C)cc3)C2=O)cc1OC,1,9,15,1,13,0
C/[N+]([O-])=C/c1c(OCc2ccccc2)ccc2ccccc12,11,-4,2,-3,?,0
O=C(C[C@H]1C/C=C\CC[C@H](Cc2ccc(F)cc2)C(=O)O[C@@H](c2ccccc2)CNC1=O)N[C@@H](CO)Cc1ccccc1,-12,-8,89*,-6,3,-1
C=CCNC(=O)N1c2ccccc2Sc2ccccc21,-4,-1,1,0,57*,-1
Cc1ccc(N(Cc2ccccc2)C(=O)CSC(C)C(=O)Nc2cc(C)on2)cc1 (configuration not stated),.,.,25,-1,.,.
CN1C(=O)[C@H]2[C@@H](c3ccc(C(F)(F)F)cc3)N[C@]3(CCCN(Cc4ccc(Cl)cc4)C3=O)[C@H]2C1=O,.,.,8,-19,.,.
Cc1nc(Nc2ccc(Cl)c(Cl)c2)sc1C(=O)Nc1ccccc1,94,-40,-9,-8,103*,2
O=C(O)CN1CCN(CC(=O)O)CCN(CC(=O)O)CCN(CC(=O)O)CC1,6,3,4,-2,?,-3
O=C(NC1CCSc2ccccc21)c1cccc(Br)c1 (configuration not stated),8,-9,9,-1,94*,-1
O=C(Nc1ccccc1)c1cc(C2CCCCN2C(=O)c2ccccc2)on1 (configuration not stated),.,.,19,-3,.,.
O=C(CNc1cccc([N+](=O)[O-])c1)N1CCN(S(=O)(=O)c2ccc(Cl)cc2)CC1,.,.,6,-2,1,.
COC1=CC(=O)C(O)=C(CCCCCCC/C=C/CCCCCCCC2=C(O)C(=O)C=C(OC)C2=O)C1=O,-1,16,-3,22*,-1,0
CO/N=C\CC(=O)Nc1ccc(Oc2ccccc2)cc1,0,2,4,-1,0,0
O=C(/C(=N/N=C/c1ccc(O)c(O)c1O)c1ccccc1)c1ccccc1,-2,-16,-2,-3,520*,1
COC(=O)C1Cc2ccccc2CN1C(=O)CCl (configuration not stated),98,2,0,-2,41*,-3
COc1cccc(Nc2nc(-c3cccs3)nc3ccccc23)c1,96,-103,-33,-11,279*,-1
COc1cc(C(=O)C(=O)c2ccc(O)c(OC)c2)ccc1O,-6,7,1,-1,-1,-2
COc1ccccc1/C=C1\SC(=S)N(NS(=O)(=O)c2ccc(C)cc2)C1=O,-1,-16,3,-2,32*,-2
O=c1ccn([C@@H]2O[C@H](CNCc3cccc4c3sc3ccccc34)[C@@H](O)[C@H]2O)c(=O)[nH]1,.,.,.,-2,.,.
Cc1ccc(C(=O)CC(=O)c2cccc(F)c2)c(O)c1,98,4,2,-2,396*,1
Cc1ccc(-c2cc(-c3ccc(C)cc3O)[nH]n2)cc1,58,-8,1,-1,-1,-4
Cc1ccc(-c2cc(-c3ccc(C)cc3)[n+](-c3ccccc3)c(-c3ccc(C)cc3)c2)cc1,100,-7,35,-3,229*,0
